Data: publication PMC4336329 (PLoS ONE, 2015)
Out of some 310,000 compounds screened, about 14,000 (4.5%) showed an effect of 50% or more. The effect is printed as a negative number. Shown is part of a subset that was picked to be rich in strong results.

The molecules below were run against human ether-à-go-go-related gene (hERG) potassium channel (human, UniProt Q12809) (assay: primary screen, population patch clamp on CHO cells stably expressing hERG; higher = less effect of the substance).
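Further: peak tail current of the secondary pulse compared with the same well before compound.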

human ether-à-go-go-related gene (hERG) potassium channel, sequence (Q12809 whole entry, looked up): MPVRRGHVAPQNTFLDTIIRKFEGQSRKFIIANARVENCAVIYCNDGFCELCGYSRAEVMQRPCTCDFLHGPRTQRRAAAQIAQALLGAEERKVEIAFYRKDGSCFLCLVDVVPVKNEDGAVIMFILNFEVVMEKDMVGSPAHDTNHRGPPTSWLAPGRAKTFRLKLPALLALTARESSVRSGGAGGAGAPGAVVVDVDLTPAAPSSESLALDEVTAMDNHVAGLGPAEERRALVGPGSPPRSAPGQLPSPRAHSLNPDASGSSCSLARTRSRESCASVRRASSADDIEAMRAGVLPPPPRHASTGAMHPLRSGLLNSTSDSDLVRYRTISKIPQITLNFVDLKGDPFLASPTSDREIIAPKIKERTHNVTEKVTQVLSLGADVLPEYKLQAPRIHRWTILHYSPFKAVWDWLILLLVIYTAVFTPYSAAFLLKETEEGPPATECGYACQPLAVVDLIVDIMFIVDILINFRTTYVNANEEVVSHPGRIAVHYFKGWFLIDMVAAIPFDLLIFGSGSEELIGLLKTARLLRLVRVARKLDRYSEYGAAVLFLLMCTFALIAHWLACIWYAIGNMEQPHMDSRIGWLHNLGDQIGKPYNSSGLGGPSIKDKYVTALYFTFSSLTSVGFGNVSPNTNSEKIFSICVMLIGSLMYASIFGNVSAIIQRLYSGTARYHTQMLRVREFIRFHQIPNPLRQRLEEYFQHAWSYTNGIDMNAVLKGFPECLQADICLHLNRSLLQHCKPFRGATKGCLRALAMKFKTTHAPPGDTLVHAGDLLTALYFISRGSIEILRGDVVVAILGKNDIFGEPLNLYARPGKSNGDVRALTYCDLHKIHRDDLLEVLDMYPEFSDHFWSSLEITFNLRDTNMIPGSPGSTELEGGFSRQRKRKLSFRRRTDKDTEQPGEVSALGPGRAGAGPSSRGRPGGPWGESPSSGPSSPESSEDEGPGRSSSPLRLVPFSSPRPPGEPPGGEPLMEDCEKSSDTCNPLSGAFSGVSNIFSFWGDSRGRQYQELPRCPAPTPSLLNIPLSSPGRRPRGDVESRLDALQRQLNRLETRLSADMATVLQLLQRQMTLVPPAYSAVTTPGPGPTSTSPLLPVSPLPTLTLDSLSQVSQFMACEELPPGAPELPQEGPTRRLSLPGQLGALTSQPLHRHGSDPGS

| Structure (SMILES) | hERG current change (%, negative = inhibition) at 10uM [%] |
| --- | --- |
| Cc1n[nH]c(=S)n(NC(=O)CC(=O)Nn2c(=S)[nH]nc(C)c2=O)c1=O | 45.4 |
| Oc1ccc(N=Nc2cccc(C(F)(F)F)c2)cc1C=Nc1ccc(N2CCOCC2)cc1 | 15.6 |
| CCOC(=O)C1CCN(Cc2ccc(C(=O)OC)cc2)CC1 | -14.6 |
| CN(C)CCCN1c2ccc([N+](=O)[O-])cc2CCc2cc([N+](=O)[O-])ccc21 | -50.3 |
| O=C(CN1CCN(c2ccc(F)cc2)CC1)Nc1ccc(F)c(F)c1 | -27.8 |
| Cc1noc(C)c1C(=O)OCC(=O)c1cc(C)n(Cc2ccccc2Cl)c1C | -7.65 |
| NC(=O)CCCn1c(C(=O)c2ccc(Cl)cc2)c2ccc([N+](=O)[O-])cc2[n+]1[O-] | -74.1 |
| O=C(/C=C/c1ccc(OC(F)F)cc1)OCC(=O)N1CCN(C(=O)c2ccco2)CC1 | -71 |
| COc1cccc(CN2CCCN(S(=O)(=O)c3ccc(Br)cc3)CC2)c1 | -58.6 |
| COc1ccc(/C=N/Nc2nnc(Cc3ccccc3)c(=O)[nH]2)cc1 | -15.1 |
| O=C(CN(c1cccc([N+](=O)[O-])c1)S(=O)(=O)c1ccccc1)NCc1cccnc1 | -42.2 |
| CCCCCCCCn1c(N2CCN(c3cccc(Cl)c3)CC2)nc2c1c(=O)[nH]c(=O)n2C | 5.65 |
| O=C(Nc1ccccc1)N1CCN(Cc2ccc(Cl)cc2)CC1 | -33.8 |
| CCn1cc(C(=O)NCCCN2CCCC(C)C2)c(=O)c2cc(S(=O)(=O)N(C)C3CCCCC3)ccc21 (stereo not drawn) | -80.1 |
| Cl.OC(CNCc1ccc(-c2ccccc2)cc1)c1ccccc1 (stereo not drawn) | -16.1 |
| CCOC(=O)C1(CCOC)CCN(Cc2ccc(C(=O)OC)cc2)CC1 | -27.2 |
| CCc1nc2c(c(=O)c3ccccc3n2C)c(=O)n1CCc1ccc(OC)cc1 | -74.9 |
| C=CCN1C(=O)C(CC(=O)NCC)SC1=Nc1cc(Cl)ccc1Cl (stereo not drawn) | -2.76 |
| CCc1nc(N2CCN(C(=S)NCCCOC)CC2)c2c3c(sc2n1)CCCC3 | -9.32 |
| Cc1cc(C)cc(NC(=O)CSc2nnc(-c3ccccc3C)o2)c1 | 3.37 |
| O=C(NCCN1CCOCC1)/C(=C\c1ccccc1Cl)NC(=O)c1ccccc1 | -16.2 |
| O=C(c1ccc(Cl)cc1)N1CCCOC1 | 15.2 |

| Structure (SMILES) | hERG current change (%, negative = inhibition) at 10uM [%] |
| --- | --- |
| c1ccc(N(c2ccccc2)c2nc(-n3ccnc3)nc(-n3ccnc3)n2)cc1 | -24.2 |
| CC1=CC(c2ccccc2)n2nc(N3C(=O)C4CC=CCC4C3=O)nc2N1 (stereo not drawn) | -7.93 |
| O=C(NCCc1c[nH]c2ccccc12)C(F)(F)F | 3.79 |
| CC(=Nc1ccc2c(c1)nc(CO)n2C)C1=C(O)CC(C)(C)CC1=O | 2.09 |
| CN(C)c1ccc(C2N(C(=O)N3CCOCC3)CCN2S(=O)(=O)c2ccccc2)cc1 (stereo not drawn) | 3.98 |
| CC(=O)c1sc(-c2ccc(F)cc2)cc1NS(=O)(=O)c1ccc(C)cc1 | 7.93 |
| COc1cccc(NC(=O)CCN2C(=O)c3cccc([N+](=O)[O-])c3C2=O)c1 | -3.85 |
| CNc1ccc(Br)cc1C(O)c1ccccc1 (stereo not drawn) | -3.18 |
| COc1ccc(CC(C)N2CCN(Cc3ccccc3)CC2)c(OC)c1 (stereo not drawn) | -75.3 |
| COc1ccc(-c2nnnn2C)cc1S(=O)(=O)NCCc1ccccc1 | -2.23 |
| Cl.OCCN(CCO)CC(O)CN(c1ccccc1)c1ccccc1 (stereo not drawn) | -14.6 |
| O=C(CN1CCN(c2ccc(O)cc2)CC1)Nc1ccc(-c2ccccc2)cc1 | -5.1 |
| CCN(CC)S(=O)(=O)c1cccc(C(=O)NCC(=O)OCC(=O)NCc2ccccc2)c1 | -7.41 |
| O=C(CSc1nnc(Cc2cccs2)n1Cc1ccco1)Nc1cccc(Cl)c1 | -13.9 |
| CCCOC(=O)c1ccc(NC(=O)c2ccccc2OC)cc1 | 4.44 |
| COc1ccccc1N1CCN(CCCNC(=O)Nc2ccccc2)CC1 | -59.8 |
| CCN1CCc2c(sc(NC(=O)c3ccc(S(=O)(=O)N4CCOCC4)cc3)c2C(N)=O)C1 | -21.9 |
| CCOc1ccccc1CNCCc1ccc2c(c1)OCO2.Cl | -32.8 |
| c1cc2c3c(cccc3c1)C(N1CCCCCC1)=N2 | -67 |
| CCOC(=O)C1=C(N)Oc2cc(C)[nH]c(=O)c2C1c1ccncc1 (stereo not drawn) | 11.9 |
| COc1ccc(C(=O)NC2CC3CCCC(C2)N3Cc2ccccc2)cc1OC (stereo not drawn) | -23.6 |
| CCn1c(C)c(C(=O)O)c2cc(OC)ccc21 | 6.41 |

| Structure (SMILES) | hERG current change (%, negative = inhibition) at 10uM [%] |
| --- | --- |
| O=C(NCCCN1CCCC1=O)c1ccc2c(=O)n(Cc3ccco3)c(=S)[nH]c2c1 | -17.8 |
| COc1ccc(-n2c(-c3ccc(Br)cc3)c[n+]3c2CCc2ccccc2-3)cc1.[Br-] | -85.2 |
| O=C(N/N=C/c1ccco1)c1ccccc1OCc1ccc(Br)cc1 | -8.69 |
| CCOC(=O)N1CCN(C(=O)C2CCN(S(=O)(=O)c3ccc(Cl)cc3)CC2)CC1 | -48.7 |
| CCn1c(/N=C/c2ccccc2NS(=O)(=O)c2ccc(C)cc2)nc2ccccc21 | -19.8 |
| COc1cc(NC(=O)COC(=O)CNC(=O)c2ccc(C)s2)cc(OC)c1 | 4.76 |
| COc1ccc(CNC(=O)c2ccc3c(=O)n(CCCN4CCCC4=O)c(=S)[nH]c3c2)cc1 | 19 |
| COc1ccc(CN(C)Cc2c(O)ccc3cc(Br)ccc23)cc1OC | -37.3 |
| COc1ccc(NC(=O)CN2CCN(Cc3ccc4c(c3)OCO4)CC2)cc1OC.O=C(O)C(=O)O | -17.4 |
| COc1cc2c(cc1NC(=O)CN1C(=O)NC3(CCc4ccccc43)C1=O)oc1ccccc12 (stereo not drawn) | 7.1 |
| CC(C)Cc1nnc(NC(=O)CCC(=O)N2CCC3(CC2)OCCO3)s1 | 12.3 |
| O=C(Nc1cc2c(cc1Br)OCCO2)c1cccnc1 | 1.58 |
| Cc1ccccc1COC(=O)c1cc([N+](=O)[O-])ccc1N1CCOCC1 | -18.8 |
| CCc1ccc(C(=O)COC(=O)CNC(=O)CNC(=O)Cc2ccccc2)cc1 | 9.36 |
| Cc1ccc(S(=O)(=O)CCC(=O)OCC(=O)N2CC(=O)Nc3ccccc32)cc1 | -22.1 |
| O=C(CN1CCN(S(=O)(=O)c2ccc(F)cc2)CC1)Nc1ccc2c(c1)OCO2 | -40.6 |
| OCC(CO)(CO)n1cnnn1 | 12.3 |
| COCc1[nH]nc2c1C(c1cccc(OC)c1)C(C#N)=C(N)O2 (stereo not drawn) | -7.26 |
| CCN(CC)CC(=O)NC1CCCc2c1cnn2-c1cc(F)cc(F)c1 (stereo not drawn) | -9.77 |
| O=C(NCC1CCCCC1)c1cccc([N+](=O)[O-])c1 | 9.98 |
| COC(=O)c1cccc(S(=O)(=O)N2CCOCC2)c1 | 6.61 |
| Cc1sc2c(c1C)C(c1ccc(C(C)(C)C)cc1)=NCC(=O)N2CC(=O)Nc1nccs1 | -17.9 |

| Structure (SMILES) | hERG current change (%, negative = inhibition) at 10uM [%] |
| --- | --- |
| COc1ccc(/C=C(/NC(=O)c2ccc([N+](=O)[O-])cc2)C(=O)NC(C)(C)C)cc1 | -40.8 |
| Cc1ccc(CNC(=O)c2cccc3c2C(=O)c2ccc(N4CCCCC4)cc2S3(=O)=O)cc1 | -6.76 |
| CCC(C)[C@H](NC(=O)N1CC(=O)Nc2ccccc21)C(=O)N[C@H](C(=O)O)c1ccccc1 (stereo partly drawn) | 7.19 |
| CN(C)CCNc1nc2c(c(=O)[nH]c(=O)n2C)n1CCOc1ccccc1 | -5.88 |
| Cc1noc(C)c1CCC(=O)NC1CCCN(Cc2ccc(CC(C)C)cc2)C1 (stereo not drawn) | -66.8 |
| Cc1ccc2c(c1)COc1c3ccc(C(=O)NCC4CC4)cc3nn1-2 | -6.56 |
| CCN1C(=O)/C(=C/C=C2\N(CC)c3cc(S(=O)(=O)N(C)C)ccc3N2c2ccccc2)SC1=S | 0.17 |
| CN(C)C(CNC(=O)c1ccc2ccccc2n1)c1ccccc1 (stereo not drawn) | 11.1 |
| Cl.OC(CNC1CCCC1)COc1ccccc1Br (stereo not drawn) | 7.79 |
| CCS(=O)(=O)N1CCN(Cc2nc3ccccc3c(=O)[nH]2)CC1 | -12.9 |
| C=CCSc1nnc(NC(=O)CSc2nc3ccccc3[nH]2)s1 | 9.74 |
| COc1ccc(/C=C(/NC(=O)c2ccccc2)C(=O)N/N=C/c2ccncc2)cc1 | 9.78 |
| Cc1c(/C=N/O)c2ccccc2n1C | 5.39 |
| Cc1ccc(CCNC(=O)C23CN(Cc4ccccc4)CC2C(c2ccc([N+](=O)[O-])cc2)=NO3)cc1 (stereo not drawn) | -24 |
| CCOc1ccc(C(=O)NCC(=O)N2CC=C(c3ccccc3)CC2)cc1OCC | -62.9 |
| Cc1ccc(CNC(=O)C2CCN(S(=O)(=O)N3CCCCC3)CC2)cc1 | -11.4 |
| O=[N+]([O-])c1ccc(CN2CCOCCOCCN(Cc3ccc([N+](=O)[O-])cc3)CCOCC2)cc1 | -77.8 |
| Cc1ccc(-c2ccc(=O)n(CCC(=O)N3CCC4(CC3)OCCO4)n2)cc1 | -64.5 |
| c1ccc2c(NC3C4CC5CC(C4)CC3C5)nc(N3CCOCC3)nc2c1 (stereo not drawn) | -35.1 |
| COc1ccc(NC(=O)N(Cc2cc3cc(C)ccc3[nH]c2=O)CC2CCCO2)cc1 (stereo not drawn) | -25.2 |
| CCOC(=O)c1cnc2cc(C)ccn2c1=O | -7.41 |
